Source: PubChem (National Center for Advancing Translational Sciences (NCATS))
Shown are actives, neighbours in structure and some others; about 8% of the full set was active somewhere.
HCMV inh: inhibitors of human cytomegalovirus | HFF cells, HCMV-luciferase reporter, 72 h; stronger effect = lower value | activity change, negative = inhibition, % at 57.5 µM | actives 4.5% (n = 410,000) | AID 1259415; in the data active = activity change below about -60%; inconclusive = no clear call, values can overlap the other calls; inactive = above about -39%; also: % is scaled to controls: 0 for no effect and ±100 for the full control effect
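Two-dose cell screen: HFF monolayers treated with compounds and infected with luciferase-expressing HCMV at 1 PFU/cell, 72 h at 37C, then lysed for luciferase measurement.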
LASV entry inh: blocks Lassa virus binding to or entry into cells; Lassa virus pseudotype entry inhibition, cell reporter; Potency, µM (doses to about 37.9 µM), for inactives: top-dose activity change, negative = inhibition, actives largely listed as inhibitors; actives 1.2% (n = 300,000); AID 540256; calls by dose curve; tested in HEK293 cells; also: potency is read from the fitted curve at half-maximal effect; % is scaled to controls: 0 for no effect and ±100 for the full control effect; nearly all actives have a fitted effect of over 50% in size
Marburg entry inh: blocks Marburg virus binding to or entry into cells. Marburg virus pseudotyped entry inhibition, cell reporter. actives 1.8% (n = 300,000). AID 540276. Potency, µM (series often up to 37.8 µM), for inactives: top-dose activity change, negative = inhibition, most hits filed as inhibitors; calls by dose curve; tested in HEK293 cells; also: potency is read from the fitted curve at half-maximal effect; % is scaled to controls: 0 for no effect and ±100 for the full control effect
HCV inh: HCV inhibition; Huh7.5.1 HCVcc-Cre infection, luciferase reporter, 44 h; Potency, µM (series often up to 41.8 µM), for inactives: top-dose activity change, negative = inhibition, hits mostly inhibitors; actives 3.4% (n = 340,000); AID 651820; active = well fitted inhibition curve with a large enough effect; inconclusive = small, poorly fitted or top-dose-only effect, or another doubt; inactive = no such curve, though single readings can be large or run the other way; also: potency is read from the fitted curve at half-maximal effect; % is scaled to controls: 0 for no effect and ±100 for the full control effect
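Luciferase read-out (15 sec integration) after a 15 min room-temperature substrate step quantifies HCVcc-Cre infection. Cells, 1,000 per well, had compound added 4 h post-plating, then virus at ~0.5 moi, and were cultured 44 h.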
FMDV inh: antivirals against foot and mouth disease virus; actives 1.2% (n = 410,000); Potency, µM (highest dose often 57.9 µM), inactives show at the top dose activity change, negative = inhibition, actives largely listed as inhibitors; AID 1159524; FMDV antiviral cell-based qHTS; calls by dose curve; tested in HEK293T cells; also: read-out not given here; potency is read from the fitted curve at half-maximal effect; % is scaled to controls: 0 for no effect and ±100 for the full control effect; nearly all actives have a fitted effect of over 45% in size
SARS PLpro yeast: SARS-CoV PLP inhibition in yeast | S. cerevisiae expressing SARS-CoV PLpro, growth rescue | AID 485353 | actives 0.19% (n = 330,000) | Potency, µM (highest dose often 32.9 µM), without a hit: top-dose activity, positive = growth rescue, most hits filed as activators; calls by dose curve; also: potency is read from the fitted curve at half-maximal effect; 0% is about no effect; nearly all actives have a fitted effect of over 55% in size
Starred values were filed as active, the others as inactive; ? = inconclusive; · = no result shown; + = active, no number; [ ] = another dose, or the depositor's remark.

SMILES | HCMV inh | LASV entry inh | Marburg entry inh | HCV inh | FMDV inh | SARS PLpro yeast
C=CCC[C@@H](Cc1ccc(F)cc1)C(=O)OC[C@@H]1CCCN1C(=O)[C@H](CC=C)CC(=O)N[C@H](CO)Cc1ccccc1 | 42 | · | · | 10µM* | ? | -3%
O=C(c1n[nH]c(=O)c2ccccc12)N1CCN(c2ccc(F)cc2)CC1 | -102* | -14% | -4% | -2% | ? | 5%
CN(C)c1ncc2nc(-c3ccccc3)c(=O)n(C3CC3)c2n1 | · | · | · | · | 9% | ·
O=C(NC(=O)c1ccccc1O)c1ccc2c(c1)CCO2 | -10 | 11µM* | ? | -4% | -13% | -5%
O=C(NCCCn1ccnc1)Nc1ccc(Cl)c(Cl)c1 | -106* | 0% | -4% | 7% | 3% | 7%
O=C(CN1CCN(c2ccccc2O)CC1)Nc1cc(S(=O)(=O)N2CCCC2)ccc1Cl | -16 | · | · | 11µM* | -21% | -6%
NS(=O)(=O)c1ccc(NC(=O)COC(=O)CN2C(=O)C3CC=CCC3C2=O)cc1 (stereo not given) | -2 | · | · | 21% | -13% | 1%
Cc1ccc(SCC(=O)NCc2ccccc2)cc1 | -9 | · | · | -1% | 44% | -1%
O=C(Nc1ccc(F)c(Cl)c1)c1cc(-c2ccco2)on1 | -14 | -3% | 4%[46.1 µM] | -9% | 92% | -2%
CC[C@@H]1CCC[C@@H](O)[C@@H](C)C(=O)O[C@H](C)[C@@H](C)C/C=C(C)/C(OC)=C\C(=O)N(C)C([C@@H](C)CC)C(=O)N(C)[C@@H](C(C)C)C(=O)N(C)[C@@H](COC)C(=O)N2CCC[C@H]2C(=O)N(C)[C@@H](C(C)C)C(=O)N2CCC[C@H]2C(=O)O1 (stereo not given in full) | -102* | · | · | · | ? | ·
Cc1ccc(C)c2c(N)c3c(nc12)CCCCC3 (tested in a mixture with another compound) | -70* | -2% | 0%[46.1 µM] | ? | -25% | 0%
CC1=C(C(=O)Nc2ccccc2)C(c2ccco2)C(C#N)=C(SCC(=O)Nc2cccc(C)c2C)N1 (stereo not given) | -10 | 10% | ? | ? | · | 4%
C=CCc1cccc(/C=N/NC(=O)c2ccccc2Br)c1O | -99* | · | · | 14µM* | -22% | -6%
Cc1cc(C(=O)CSc2nc(N)cc(N)n2)c(C)n1CCc1ccc(F)cc1 | ? | ? | ? | ? | 25µM* | -4%
CCC(SC1=NCCS1)C(=O)Nc1nnc(-c2ccccc2OC)s1 (stereo not given) | -97* | · | · | 13% | -5% | -2%
CCCCN1C(=O)C(CC(=O)NCC2CCCCC2)CC(C(=O)N(C)C)=C1C (stereo not given) | -105* | · | · | · | -1% | ·
Cc1cc(O)ccc1C1(c2ccc(O)cc2C)OC(=O)c2ccccc21 | -96* | 5% | ? | 2% | -11% | 13%
Cc1oc2ccc(O)c(CN(C)Cc3ccccc3)c2c1C(=O)Nc1cccc(C(F)(F)F)c1 | -79* | ? | ? | · | ? | ·
COc1cccc(Nc2ncc3nc(C)c(=O)n(-c4ccccc4)c3n2)c1 | · | · | · | · | -18% | ·
N#Cc1ccc(CN2CCC3(CCNCC3)CC2)cc1 | · | · | · | · | -22% | ·
CCS(=O)(=O)Nc1cc(C(=O)N2CCC[C@H]2CO)c2c(c1)nc(-c1ccccc1)n2C | · | · | · | · | 3% | ·
CS(=O)(=O)N(Cc1ccco1)CC(O)Cn1cc(C=O)c2ccccc21 (stereo not given) | -11 | 6% | 5% | -12% | ? | 10µM*
CCCC(C)NC(=O)CSc1nc2ccc(C)cc2[nH]1 (stereo not given) | -14 | -6% | -2% | 3% | -2% | 0%
O=C(O)CSc1ncnc2sc(-c3ccccc3)cc12 | 18 | -9% | ? | 29% | 31% | 2%
COc1ccc2c(-c3ccccc3)cc(SCC(N)=O)nc2c1 | -25 | ? | 5.6µM* | ? | -23% | -7%
SMILES | HCMV inh | LASV entry inh | Marburg entry inh | HCV inh | FMDV inh | SARS PLpro yeast
CSc1nsc(SCC(=O)Nc2ccccc2C(=O)O)n1 | -4 | 1% | 18µM* | 13% | 39% | -2%
COc1ccc2nc(SCC(=O)N3CCCCCC3)c(C#N)cc2c1 | 18 | -3% | 17% | 6.3µM* | 17% | -14%
CCn1c(CC(=O)Nc2ccc(Cl)c(Cl)c2)nnc1SCc1ccc(Cl)cc1 | -100* | 24% | -1% | 9% | -22% | 10%
COc1ccc(NC(=O)CSc2nnc(NC(=O)NC3CCCCC3)s2)cc1OC | ? | -2%[46.1 µM] | · | · | 38% | ·
Cc1ccnc(N/C=C(/NC(=O)c2ccccc2)C(=O)N/N=C\c2ccc(F)cc2)n1 | 0 | -15% | -5% | 1% | -20% | ·
Cc1cccc2cc(CN(C(=O)c3ccc(C(F)(F)F)cc3)C3CC3)c(N3CCC(O)CC3)nc12 | · | · | · | · | -11% | ·
O=C(COc1ccc(Cl)cc1)Nc1ccc(C(=O)NCc2cccnc2)cc1 | · | -22% | -27% | 13µM* | 14µM* | 3%
CCOC(=O)N1CCN(Cc2nc3cc(NC(=O)c4ccccc4Cl)ccc3n2C(C)C)CC1 | -90* | -19%[46.1 µM] | ? | · | ? | ·
CCOC(=O)N1CCN(Cc2nc3cc(NC(C)=O)ccc3n2C(C)C)CC1 | 69 | -24%[46.1 µM] | ? | · | -16% | ·
CCOC(=O)CC1(C)c2nc(NC(C)=O)sc2Cc2sc(NC(C)=O)nc21 | -97* | · | · | · | 22% | ·
CC1CC(C)(C)NC(=S)N1CCCC(=O)Nc1ccc(F)cc1 (stereo not given) | -8 | 18% | 1%[46.1 µM] | 0% | -6% | -1%
O=S(=O)(c1ccc2ccccc2c1)N1CCN=C1SCc1cccnc1 | -17 | · | · | 19% | -6% | -6%
O=C(O)c1cccc(NC(=O)c2ccccc2)c1 | 15 | · | · | 10% | -6% | ·
CC(C(=O)c1ccc(-c2ccccc2)cc1)[n+]1cccc(NC(=O)c2ccccc2)c1 (stereo not given) | -99* | -6%[46.1 µM] | 0%[46.1 µM] | -26% | 0% | 0%
CCn1nc(C)c(CN2CCc3c([nH]c4ccccc34)C2c2ccc(F)c(OC)c2)c1C (stereo not given) | -76* | 23%[46.1 µM] | ? | ? | -9% | -2%
C=CCNC(=O)/C(C#N)=C/c1ccc(OS(=O)(=O)c2ccc(C)cc2)c(OC)c1 | -99* | 13µM* | ? | 13% | 20µM* | -72%
S=C(Nc1ccccc1)N1CCCCC1 | -4 | 19% | 6% | -9% | 25% | 6%
Cc1cc(C)n(-c2nc(NCCCN(C)C)c3c4c(sc3n2)CCCC4)n1 | -98* | ? | ? | ? | 19% | 0%
